Measured values taken from PubChem BioAssay (Tox21).
Results filed as inconclusive are left out. A number with no mark means an inactive call. The source made the active and inactive calls. Calls follow the shape of the dose curve; as a rule, active = well fitted cell-killing curve with a large enough effect in the repeat runs; inconclusive = weak or mixed curves, or effect the other way; inactive = flat fitted curve, though single readings scatter.

Experiment: cAMP Responsive Elements (CRE) small molecule antagonists, cell-based qHTS assay: qHTS cell viability counter screen (AID 2060913); also: nearly all actives have a fitted effect of over 40% in size
Settings: CRE-bla HEK293T viability, CellTiter-Glo luminescence, 5 h; series mostly up to 92.4 µM; viability change, negative = cytotoxic: at the top concentration
Procedure, shortened: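 Steps: cells plated and held 18 hrs at 37 C/5% CO2; compounds and NKH477 (0.25 uM final) added; 3 hrs incubation; reporter substrate read; CellTiter-Glo added to measure cytotoxicity by luminescence.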
% is scaled to controls: 0 for no effect and ±100 for the full control effect; potency is read from the fitted curve at half-maximal effect.

SMILES	Potency	viability change, negative = cytotoxic
OC(O)C(Cl)(Cl)Cl	inactive	–
COCC(=O)N(c1c(C)cccc1C)[C@H](C)C(=O)OC	–	-0.0434%
Cc1ccccc1[N+](=O)[O-]	inactive	–
CNC(=O)Oc1ccccc1OC(C)C	inactive	–
CCC1(c2ccccc2)C(=O)N(COC)C(=O)N(COC)C1=O	–	1.7% [at 42.5 µM]
O=C(Cl)OCCOCCOC(=O)Cl	–	-7.45%
NC(=O)OCCCc1ccccc1	–	11.3% [at 42.5 µM]
C[N+](C)(C)CCOC(=O)C(O)(c1ccccc1)c1ccccc1	–	1.98% [at 42.5 µM]
O=C1CCCO1	inactive	–
C=CCOC(=O)c1ccccc1N	–	-11%
O=C(O)c1cc[c]([Hg][Cl])cc1	–	-4.96%
O=C(Cl)C(Cl)Cl	–	0.231%
O=C(Nc1ccc(Br)cc1)c1cc(Br)cc(Br)c1O	inactive	–
ClC1=C(Cl)C2(Cl)C3C(Cl)C(Cl)CC3C1(Cl)C2(Cl)Cl (stereo not given)	60.9 µM (active)	–
CCCCN(CCCC)C(=S)S	–	-1.03%
Nc1ccncc1	inactive	–
CCCCCc1cc(O)cc(O)c1	inactive	–
COc1ccc(/C(=C/C(=O)N2CCOCC2)c2ccc(Cl)cc2)cc1OC	–	-3.16%
O=C1OC(=O)C2C1C1(Cl)C(Cl)=C(Cl)C2(Cl)C1(Cl)Cl (stereo not given)	–	5.7%
O=[N+]([O-])c1ccccc1	inactive	–
CCCN1CCC[C@@H]2Cc3[nH]ncc3C[C@H]21	–	4.72% [at 42.5 µM]
CC(O)(CS(=O)(=O)c1ccc(F)cc1)C(=O)Nc1ccc(C#N)c(C(F)(F)F)c1 (stereo not given)	–	0.443% [at 42.5 µM]
O=c1nc(O)n(Cl)c(=O)n1Cl	inactive	–
C1=CCC=C1	–	0%
Cc1c([N+](=O)[O-])cc2c(c1[N+](=O)[O-])C(C)(C)CC2(C)C	–	-6.2%
